# Measurements published in the supplement of paper PMC13094657.
# Counter-ions that a name gives are not always drawn. ± gives the standard deviation of the averaged measurements.
# What was measured:
# [1] = tested on: MDA-MB-231; experiment: cell viability relative to vehicle unstimulated control (fraction); higher = more viable cells; conditions: pre-treatment time: 18 h then 24 h IFNg/TNF
# [2] = tested on: MDA-MB-231; experiment: kynurenine production, fold change vs DMSO IFNg/TNF control; higher = more kynurenine produced (less inhibition); conditions: pre-treatment time: 18 h then 24 h IFNg/TNF
# Procedure, shortened: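 After trichloroacetic acid and p-dimethylaminobenzaldehyde treatment, supernatants were read at 492 nm, with 0–100 μM standards. These came from MDA-MB-231 cells (7 × 10^4/well, 96-well plates) pre-treated 18 h with natural products in 0.1% DMSO and then exposed 24 h to IFNγ (1 U/ml) and TNF (6.25 ng/ml) at 37°C. Values for kynurenine production are fold changes over same-plate cytokine-stimulated vehicle wells, averaged over duplicate plates in the first screening round.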
# 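Wherever cell viability relative to vehicle unstimulated control is given: viability of the cells left after supernatant collection, read with Deep Blue dye added for 4 h, as absorbance at 570 nm minus 600 nm.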
SMILES,cell viability [1],kynurenine production [2]
CC(C)(O)[C@@H]1CC[C@](C)([C@H]2[C@@H](O)C[C@@]3(C)[C@@H]4C[C@H](O)[C@H]5C(C)(C)[C@@H](O[C@@H]6OC[C@@H](O)[C@H](O)[C@H]6O[C@@H]6O[C@H](CO)[C@@H](O)[C@H](O)[C@H]6O)CC[C@@]56C[C@@]46CC[C@]23C)O1 [Astragaloside III] (compound dose: 10 uM),1.03 ± 0.069,0.822 ± 0.018
C=C[C@@](C)(/C=C/c1ccc(O)cc1)CCC=C(C)C [Bakuchiol] (compound dose: 10 uM),0.95 ± 0.037,0.736 ± 0.018
C[C@@H]1O[C@@H](OC[C@H]2O[C@@H](Oc3c(-c4ccc(O)c(O)c4)oc4cc(O)cc(O)c4c3=O)[C@H](O)[C@@H](O)[C@@H]2O)[C@H](O)[C@H](O)[C@H]1O [Rutin] (compound dose: 10 uM),0.867,0.755 ± 0.058
CSC(=O)OCC1=C[C@H](O)[C@H]2C(C(=O)O)=CO[C@@H](O[C@@H]3O[C@@H](CO)[C@@H](O)[C@@H](O)[C@H]3O)[C@H]12 [Paederosidic acid] (compound dose: 10 uM),1.14 ± 0.012,1.07 ± 0.07
CC(C)C1=CC2=CC[C@@H]3[C@](C)(CCC[C@@]3(C)C(=O)O)[C@H]2CC1 [Abietic acid] (compound dose: 10 uM),1.08 ± 0.025,0.803 ± 0.22
C=C1CCC[C@]2(C)C[C@]3(O)OC(=O)C(C)=C3C[C@@H]12 [Atractylenolide III] (compound dose: 10 uM),1.015 ± 0.0091,0.763 ± 0.15
C[C@@H]1O[C@@H](O[C@H]2[C@H](OC(=O)[C@]34CCC(C)(C)C[C@H]3C3=CC[C@@H]5[C@@]6(C)C[C@H](O)[C@H](O[C@@H]7O[C@H](CO)[C@@H](O)[C@H](O)[C@H]7O)[C@](C)(CO)[C@@H]6CC[C@@]5(C)[C@]3(C)CC4)O[C@H](CO)[C@@H](O[C@@H]3OC[C@@H](O)[C@H](O)[C@H]3O)[C@@H]2O[C@@H]2OC[C@](O)(CO)[C@H]2O)[C@H](O)[C@H](O)[C@H]1O [Polygalasaponin V] (compound dose: 10 uM),0.992 ± 0.027,0.803 ± 0.068
C=C(C=O)[C@H]1CC[C@H](C)[C@H]1C=O [dolichodial] (compound dose: 10 uM),1 ± 0.032,0.897 ± 0.018
"CCCCC/C=C\C=C\C(=O)O[C@H]1C(C)=C[C@]23C(=O)[C@@H](C=C(CO)[C@@H](O)[C@]12O)[C@H]1[C@@H](C[C@H]3C)C1(C)C [3-O-(2'E,4'ZDecadienoyl) ingenol] (compound dose: 10 uM)",1 ± 0.09,1.022 ± 0.0084
CC(=O)O[C@H]1CC(=O)OC(C)(C)[C@@H]2CC(=O)[C@]3(C)[C@H](CC[C@@]4(C)[C@@H](c5ccoc5)OC(=O)[C@H]5O[C@]543)[C@@]12C [Nomilin] (compound dose: 10 uM),1.03 ± 0.023,0.942 ± 0.087
C[n+]1cccc(C(=O)[O-])c1 [Trigonelline hydrochloride] (compound dose: 10 uM),0.913,0.906 ± 0.16
CC(C)C1=CC(=O)C(C)(C2C(O)CC3(C)C4CC=C5C(CCC(OC6OC(CO)C(O)C(O)C6OC6OC(C)C(O)C(O)C6O)C5(C)C)C4(C)C(=O)CC23C)O1 (centres undefined) [Picfeltarraenin IB] (compound dose: 10 uM),1.02 ± 0.067,0.771 ± 0.23
CC[C@@H](C(=O)[C@@H](C)[C@@H](O)[C@H](C)CCc1ccc(C)c(O)c1C(=O)O)[C@H]1O[C@](CC)([C@H]2CC[C@](O)(CC)[C@H](C)O2)C[C@@H]1C [Lasalocid (sodium)] (compound dose: 10 uM),0.865 ± 0.04,0.37 ± 0.0038
CC(C)=CCC[C@](C)(O[C@@H]1O[C@H](CO[C@@H]2OC[C@@H](O)[C@H](O)[C@H]2O)[C@@H](O)[C@H](O)[C@H]1O)[C@H]1CC[C@]2(C)[C@@H]1[C@H](O)C[C@@H]1[C@@]3(C)CC[C@H](O[C@@H]4O[C@H](CO)[C@@H](O)[C@H](O)[C@H]4O[C@@H]4O[C@H](CO)[C@@H](O)[C@H](O)[C@H]4O)C(C)(C)[C@@H]3CC[C@]12C [Ginsenoside Rb3] (compound dose: 10 uM),1.01 ± 0.015,0.73 ± 0.19
C=C1C[C@@]23CC[C@H]4[C@@](C)(CCC[C@@]4(C)C(=O)O[C@@H]4O[C@H](CO)[C@@H](O)[C@H](O)[C@H]4O[C@@H]4O[C@H](CO)[C@@H](O)[C@H](O)[C@H]4O)[C@@H]2CC[C@]1(O[C@@H]1O[C@H](CO)[C@@H](O)[C@H](O[C@@H]2O[C@H](CO)[C@@H](O)[C@H](O)[C@H]2O)[C@H]1O[C@@H]1O[C@H](CO)[C@@H](O)[C@H](O)[C@H]1O)C3 [Rebaudioside D] (compound dose: 10 uM),0.931 ± 0.038,0.9927 ± 0.0066
C[C@@H]1O[C@@H](O[C@H]2[C@H](OC(=O)[C@]34CCC(C)(C)C[C@H]3C3=CC[C@@H]5[C@@]6(C)C[C@H](O)[C@H](O[C@@H]7O[C@H](CO)[C@@H](O)[C@H](O)[C@H]7O)C(CO)(CO)[C@@H]6CC[C@@]5(C)[C@]3(C)C[C@H]4O)OC[C@H](O)[C@@H]2O)[C@H](O)[C@H](O)[C@H]1O[C@@H]1OC[C@@H](O)[C@H](O)[C@H]1O [Deapioplatycodin D] (compound dose: 10 uM),0.93 ± 0.031,0.643 ± 0.13

SMILES,cell viability [1],kynurenine production [2]
C=C(C)C(=O)O[C@H]1CC2=C[C@@H](C/C(C)=C/[C@H]3OC(=O)C(=C)[C@H]13)OC2=O [Deoxyelephantopin] (compound dose: 10 uM),0.768 ± 0.041,0.117 ± 0.06
C[C@@H]1CC[C@@]2(OC1)O[C@H]1C[C@H]3[C@@H]4CC=C5C[C@@H](O)C[C@@H](O)[C@]5(C)[C@H]4CC[C@]3(C)[C@H]1[C@@H]2C [Ruscogenin] (compound dose: 10 uM),1.01 ± 0.037,1.32 ± 0.2
CC(CC(=O)C[C@@H](C)[C@H]1CC(=O)[C@@]2(C)C3=C(C(=O)C[C@]12C)[C@@]1(C)CCC(=O)C(C)(C)[C@@H]1C[C@@H]3O)C(=O)O (some centres undefined) [Ganoderic acid D] (compound dose: 10 uM),0.916 ± 0.036,0.869 ± 0.11
CC12CCC(C1)C(C)(C)C2O (centres undefined) [Fenchyl alcohol] (compound dose: 10 uM),1.03 ± 0.041,0.817 ± 0.31
CC1=C2[C@@H](OC1=O)[C@H](O)[C@]13[C@H]4C[C@@H](C(C)(C)C)[C@]15[C@@H](OC(=O)[C@@H]5O)O[C@@]23C(=O)O4 [Ginkgolide K] (compound dose: 10 uM),0.996 ± 0.15,0.988 ± 0.29
COc1ccc2c(c1O)-c1c(O)c(OC)cc3c1[C@H](C2)[N+](C)(C)CC3 [Magnoflorine] (compound dose: 10 uM),0.966 ± 0.05,0.937 ± 0.057
CC1(C)CC[C@]2(C(=O)O)CC[C@]3(C)C(=CC[C@@H]4[C@@]5(C)C[C@@H](O)[C@H](O)C(C)(C)[C@@H]5CC[C@]43C)[C@@H]2C1 [Maslinic acid] (compound dose: 10 uM),0.962 ± 0.032,0.876 ± 0.12
CCOC(=O)/C=C/c1ccccc1 [Ethyl cinnamate] (compound dose: 10 uM),0.988 ± 0.085,1.14 ± 0.11
C=C[C@]1(C)C[C@@H](OC(=O)CO)[C@]2(C)[C@H](C)CC[C@]3(CCC(=O)[C@@H]32)[C@@H](C)[C@@H]1O [Pleuromutilin] (compound dose: 10 uM),1.01 ± 0.057,0.861 ± 0.094
C[C@@]12C[C@@]3(O)O[C@@H](O1)[C@]1(COC(=O)c4ccccc4)[C@@H]3C[C@]12O[C@@H]1O[C@H](COC(=O)c2ccccc2)[C@@H](O)[C@H](O)[C@H]1O [Benzoylpaeoniflorin] (compound dose: 10 uM),0.956 ± 0.034,0.893 ± 0.11
C[C@H](CCC(=O)NCC(=O)O)[C@H]1CC[C@H]2[C@@H]3[C@H](O)C[C@@H]4C[C@H](O)CC[C@]4(C)[C@H]3CC[C@]12C [Glycochenodeoxycholic acid (sodium salt)] (compound dose: 10 uM),0.956 ± 0.082,0.955 ± 0.14
CC1(C)CC[C@]2(C(=O)O)CC[C@]3(C)C(=CC[C@@H]4[C@@]5(C)CC[C@H](O[C@@H]6O[C@H](C(=O)O)[C@@H](O)[C@H](O)[C@H]6O[C@@H]6O[C@H](CO)[C@@H](O)[C@H](O)[C@H]6O)C(C)(C)[C@@H]5CC[C@]43C)[C@@H]2C1 [Zingibroside R1] (compound dose: 10 uM),1.19 ± 0.15,1.06 ± 0.15
CC1(C)[C@@H](O[C@H]2O[C@H](C(=O)O)[C@@H](O)[C@H](O)[C@H]2O[C@@H]2O[C@H](C(=O)O)[C@@H](O)[C@H](O)[C@H]2O)CC[C@]2(C)[C@H]3C(=O)C=C4[C@@H]5C[C@@](C)(C(=O)O)CC[C@]5(C)CC[C@@]4(C)[C@]3(C)CC[C@@H]12 [Glycyrrhizic acid] (compound dose: 10 uM),1.05 ± 0.075,0.842 ± 0.057
CSC(=O)OCC1=C[C@@H]2OC(=O)C3=CO[C@@H](O[C@@H]4O[C@H](CO)[C@@H](O)[C@H](O)[C@H]4O)[C@H]1[C@@H]32 [Paederoside] (compound dose: 10 uM),1.14 ± 0.027,0.937 ± 0.11
CC=C1[C@H](O[C@@H]2O[C@H](CO)[C@@H](O)[C@H](O)[C@H]2O)OC=C(C(=O)OC)[C@H]1CC(=O)OC[C@H]1O[C@@H](OCCc2ccc(O)cc2)[C@H](O)[C@@H](O)[C@@H]1O (stereo in doubt) [Specnuezhenide] (compound dose: 10 uM),1 ± 0.026,0.905 ± 0.21
CC(=O)OC/C=C(C)/C=C/C=C(C)/C=C/C1=C(C)CCCC1(C)C [Retinyl acetate] (compound dose: 10 uM),0.9487 ± 0.0087,0.753 ± 0.084
